Compounds with a hit are over-represented: about 9.3% of the library has one in this group of screens.
FLuc modulator: firefly luciferase modulation, counter-screen for miR-21 project; purified FLuc, Km substrates, luminescence inhibition; P08659; Potency, µM (series often up to 57.5 µM), hits mostly inhibitors; 360,000 tested, 6.9% active; further: nearly all actives have a fitted effect of over 55% in size
Target sequence (P08659 whole entry, looked up): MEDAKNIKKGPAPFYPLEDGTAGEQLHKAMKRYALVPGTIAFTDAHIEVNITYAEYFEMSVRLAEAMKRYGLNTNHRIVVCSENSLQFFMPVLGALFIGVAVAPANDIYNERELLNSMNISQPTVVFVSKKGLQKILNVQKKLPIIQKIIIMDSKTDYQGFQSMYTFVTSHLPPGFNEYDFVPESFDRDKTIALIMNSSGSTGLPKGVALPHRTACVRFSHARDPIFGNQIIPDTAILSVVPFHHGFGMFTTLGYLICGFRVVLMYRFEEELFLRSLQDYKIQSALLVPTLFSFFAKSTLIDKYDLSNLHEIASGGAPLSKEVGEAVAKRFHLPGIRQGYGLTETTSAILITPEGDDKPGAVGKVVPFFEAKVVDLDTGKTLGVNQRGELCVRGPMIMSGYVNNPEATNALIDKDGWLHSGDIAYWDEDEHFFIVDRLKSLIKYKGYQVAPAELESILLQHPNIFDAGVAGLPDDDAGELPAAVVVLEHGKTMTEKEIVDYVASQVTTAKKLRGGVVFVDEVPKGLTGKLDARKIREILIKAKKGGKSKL
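Purified P. pyralis luciferase, 10 nM final, with Km-level 10 uM D-luciferin and 10 uM ATP in 50 mM Tris acetate pH 7.5, 10 mM Mg acetate, 0.01% Tween-20, 0.05% BSA; 6-point qHTS titration about 60 µM downward; luminescence read.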
NPC1 promoter act: activates the NPC1 promoter. Huh7 NPC1 promoter luciferase reporter, 24 h. Potency, µM (doses to about 9.22 µM), actives largely listed as activators. 320,000 tested, 2.4% active. AID 485313; further: nearly all actives have a fitted effect of over 60% in size
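Compounds in DMSO were transferred onto Huh7 NPC1-luciferase reporter cells pre-incubated 2 h; after 24 h at 37 °C, Amplite reagent was dispensed and luminescence recorded 10 min later.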
ELG1 DNA repair: blocks ELG1-dependent DNA repair in HEK293T cells. HEK293T ELG1-luciferase reporter, luminescence, 16 h; DNA damage induced by 5-fluorouridine. Potency, µM (titrated, usually from 46.1 µM), most hits filed as inhibitors. 330,000 tested, 2.3% active. AID 504467; further: nearly all actives have a fitted effect of over 55% in size
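Step one: seed 2,000 cells per well. Step two: pin-transfer compound or DMSO alongside 5-fluorouridine. Step three: incubate 16 hr, 37 °C, 5% CO2. Step four: add ONE-Glo, wait 30 min, read luminescence.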
SMN2 splice enh: SMN2 splice variant enhancement; Potency, µM (doses to about 46.1 µM), actives largely listed as activators; HEK293 SMN2-luciferase splicing reporter, luminescence, 30-36 h; 210,000 tested, 2.8% active; AID 1458; further: nearly all actives have a fitted effect of over 55% in size
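HEK293 cells carry an SMN2 […]–luciferase reporter in which exon 7 inclusion puts luciferase in frame. Cells were plated 10-12 h before compound addition, then incubated 30-36 h at 37C. ONE-Glo luminescence was read; sodium butyrate at 4.5 mM final served as control.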
Rab9 prom act: activators of Rab9 promoter. 320,000 tested, 2.8% active. Huh7 Rab9 promoter-luciferase reporter, luminescence, 24 h. Potency, µM (series often up to 9.22 µM), actives largely listed as activators; further: nearly all actives have a fitted effect of over 60% in size
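Cells were plated at 1500 per well in reduced-serum medium with 10% FBS and left 2 h. Compound in DMSO was then added for 24 h at 37 °C. Reporter signal was read by luminescence after 10 min with luciferase detection reagent.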
ELG1 genotoxic: inducers of genotoxicity in HEK293T ELG1-luciferase cells. Potency, µM (doses to about 46 µM), actives largely listed as activators. HEK293T ELG1-luciferase reporter, luminescence, 16 h. 330,000 tested, 1.3% active. AID 504466; further: nearly all actives have a fitted effect of over 60% in size
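Quantitative HTS format in 1536-well plates. HEK293T ELG1-luciferase reporter cells receive test compound and are incubated 16 hr at 37 °C, 5% CO2; ONE-Glo added, 30 min room temperature, then luminescence read.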
Numbers stand for hits; . = inactive; ? = inconclusive; / = not tested or not shown; [ ] = remark or other dose. The call rests on the fitted dose curve; in most records, active means well fitted curve in the direction sought with a large enough effect; inconclusive means small, poorly fitted or top-dose-only effect, or another doubt; inactive means no such curve, though single readings can be large; an effect the other way counts as inactive or inconclusive.

SMILES	FLuc modulator	NPC1 promoter act	ELG1 DNA repair	SMN2 splice enh	Rab9 prom act	ELG1 genotoxic
c1ccc(-c2cn(C[C@H]3CC[C@H](Cn4cc(-c5ccccn5)nn4)O3)nn2)nc1	.	.	.	/	.	.
CCOc1ccc(OCc2cccc(C(=O)N/N=C/c3cccnc3)c2)cc1	1.51µM	0.1µM	?	0.126µM	0.1µM	0.231µM
COc1ccc(CNC(=O)CNC(=O)CNS(=O)(=O)c2ccc(C)c(C)c2)cc1	.	.	.	/	.	.
Cc1nnc2ccc(-c3cccc(NS(=O)(=O)c4cc(F)ccc4F)c3)nn12	.	.	.	/	.	.
CC(C)CN1C(=O)c2ccc(C(=O)Nc3ccncc3)cc2C1=O	.	.	?	.	.	.
Nc1ccc2nc(N3CCOCC3)sc2c1	?	?	?	16µM	2µM	?
CCc1ccccc1NC(=O)c1ccc(-n2c(C)ccc2C)cc1	.	.	.	.	.	.
Cc1ccc(C)c(-n2c(-c3ccc(Br)cc3)csc2=NC(=O)c2ccccc2F)c1	.	.	11.6µM	/	.	.
CCSc1ccccc1C(=O)N1CCN(c2nc3ccccc3s2)CC1	.	/	/	/	/	/
Cc1c(C(=O)OCC(=O)N2C(C)CCCC2C)oc2ccccc12 (centres undefined)	17µM	?	?	/	?	?
COc1cccc(Nc2nnc(SCC(=O)N3CCOCC3)s2)c1	19µM	.	.	.	.	.
COc1cc(/C=N/Nc2nc(Nc3ccccc3)nc(-n3nc(C)cc3C)n2)cc(OC)c1OC	2.69µM	.	1.84µM	.[1.84 µM]	.	.
CCNC(=O)c1ccccc1-c1nc(-c2ccccc2OC)no1	?	.	.	/	.	.
O=C(Nc1ccc2c(c1)C(=O)OC2)c1ccc(C(F)(F)F)cc1	.	.	.	/	.	.
O=C(C1CCCN(S(=O)(=O)c2cccs2)C1)N1CCN(c2cccc(Cl)c2)CC1 (centres undefined)	.	/	/	.	/	/
CCOc1ccc(CCNC(c2nnc(-c3ccccc3)o2)c2ccccc2Cl)cc1OCC (centres undefined)	.	/	/	.	/	/
Cc1ccc(NC(=O)c2cc3ccccc3cc2O)cc1	1.07µM	2µM	?	/	2.82µM	?
CC(C)=CC(=O)Nc1ccc(Br)cc1	4.8µM	2.5µM	?	13µM	1.4µM	3.7µM
CC(=O)Nc1ccc(S(=O)(=O)NC2=C(N3CCN(c4ccc(F)cc4)CC3)C(=O)c3ccccc3C2=O)cc1	.	.	8.2µM	.	.	.
S=C(Nc1ccc(Cl)cc1)c1nc2ccccc2[nH]1	3.8µM	3.2µM	?	14µM	1.8µM	.
C=CCNC(=O)/C(C#N)=C/c1ccc2c(c1)OCCO2	12µM	.	?	.	.	.
O=C1C(C=NCc2ccco2)=C(O)c2ccccc21	6.7µM	.	?	?	.	5.2µM
Cc1cccc(NC(=O)c2cc(-c3cc(Cl)ccc3O)n[nH]2)c1	?	2.2µM	?	/	?	.
COc1ccc(C(=O)NC2CCCc3c2cnn3-c2cc(F)cc(F)c2)c(OC)c1OC (centres undefined)	.	.	?	/	.	.
COc1ccc(C(=O)Nc2nc(C)c(C(=O)N(C)C)s2)cc1OC	13µM	.	?	?	.	?
SMILES	FLuc modulator	NPC1 promoter act	ELG1 DNA repair	SMN2 splice enh	Rab9 prom act	ELG1 genotoxic
Cc1nc2c(-c3ccccc3)c(C)nn2c(N)c1-c1ccccc1	1.1µM	2.2µM	?	13µM	1.6µM	?
CCCn1c(C)cc(C(=O)COc2ccc(C)nc2[N+](=O)[O-])c1C	?	.	?	/	.	.
Cn1cc(S(=O)(=O)NC2CCCCC2)c(=O)n(C)c1=O	.	.	.	/	.	.
COc1nc(-c2ccccc2)nnc1-c1ccccc1	5.4µM	?	?	13µM	3.2µM	8.2µM
COc1ccc(-n2c(C)cc(C(=O)COC(=O)Cc3n[nH]c(=O)c4ccccc34)c2C)cc1	?	.	?	.	.	.
COC(=O)c1ccccc1NC(=S)N(Cc1ccc2c(c1)OCO2)Cc1cc2cccc(C)c2[nH]c1=O	.	.	11.6µM	.	.	.
COc1cc2c(cc1OC)[C@H](C)N(CC1C(=O)O[C@@H]3C[C@@]4(C)CCC[C@H](C)[C@@]45OC5[C@H]13)CC2 (some centres undefined)	/	/	/	.	/	/
COc1cc(/C=C2\N=C(c3ccccc3)OC2=O)ccc1OC(C)=O	15µM	.	.	/	.	.
Cc1cccc(NC(=O)NCCN2CCN(c3ccccc3)CC2)c1C	.	.	.	/	.	.
CCc1ccc(-c2cn3nc(CC)sc3n2)cc1	0.6µM	/	/	.	/	/
CCOC(=O)N1CCN(C(=O)C(=O)NN)CC1	.	.	.	/	.	.
CCOC(=O)c1cc(-c2c(Cl)cccc2Cl)no1	.	.	13µM	/	.	.
COc1cccc(NC(=O)c2ccc(NC(=O)C(C)(C)C)cc2)c1	9.5µM	?	?	13µM	?	.
COc1ccccc1NC(CC(=O)c1ccccc1)C(=O)OCC(=O)c1ccc(F)cc1 (centres undefined)	1.7µM	.	?	5.6µM	.	1.6µM
O=C(O)C1=CC[C@@H](c2ccc(Cl)cc2)N(S(=O)(=O)c2ccc(Cl)cc2)[C@H]1c1ccc(Br)cc1	/	/	.	/	/	.
O=C(N/N=C\c1ccc(F)cc1)c1ccc(F)cc1	19µM	?	?	?	?	?
COc1cc(CC(=O)N(c2ccccc2)c2nc(C)cs2)cc(OC)c1OC	.	.	?	.	.	.
Cc1cccc(C(=O)Nc2cccc(OCc3cc(=O)n4cc(C)sc4n3)c2)c1	.	/	/	.	/	/
Nc1ccc(Cl)c(-c2nc3ncccc3o2)c1	?	.	?	?	.	.
N#Cc1cccc(S(=O)(=O)NCC(=O)OCC(=O)c2ccc[nH]2)c1	.	.	.	.	.	.
COc1ccccc1N1CCN(C(=O)CSc2nc3ccccc3nc2N2CCC(C)CC2)CC1	.	.	26µM	/	.	.
Cc1cc(C(=O)N/N=C\c2cc(C(C)(C)C)c(O)c(C(C)(C)C)c2)n[nH]1	.	.	.	/	.	.
CCOC(=O)CSC1=NC(=O)/C(=C\c2ccc(Cl)cc2)S1	10.7µM	.	.	/	.	?
c1ccc(SCc2nc3ccccc3[nH]2)cc1	12µM	2.5µM	?	?	2.2µM	?
NS(=O)(=O)c1cccc(NC(=O)c2ccc(NS(=O)(=O)c3cccc([N+](=O)[O-])c3)cc2)c1	/	/	.	/	/	.
C/C=C/C1=CC2=CC(=O)C(C)(OC(=O)c3c(C)cc(O)cc3O)C(=O)C2=CO1 (centres undefined)	/	/	/	.	/	/
Cc1cnc(NC(=O)Nc2ccc(Cl)cc2)s1	4.78µM	.	?	.	.	?
CCOc1ccc(NC(=O)COc2ccc(-n3cnnn3)cc2)cc1	.	.	?	/	.	.

High-throughput results from PubChem BioAssay.
